In PubChem BioAssay (NCI):
The panel holds about 83,000 compounds, 20% with a hit somewhere; the sample as a whole holds those more often.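 Method: cells in 96-well plates; compound added at one concentration; 48 h incubation; percent growth measured; values under 10 scored active.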 The source made the active and inactive calls.

Key:
Assay in all cases: NCI-60 one-dose screen, 48 h (100 = growth as untreated, 0 = no growth, -100 = all killed)
Conditions in all cases: 10 µM unless noted
SR leukemia = tested on: SR leukemia
OVCAR-8 ovarian = tested on: OVCAR-8 ovarian
OVCAR-5 ovarian = tested on: OVCAR-5 ovarian
OVCAR-4 ovarian = tested on: OVCAR-4 ovarian
SK-OV-3 ovarian = tested on: SK-OV-3 ovarian
IGROV1 ovarian = tested on: IGROV1 ovarian
OVCAR-3 ovarian = tested on: OVCAR-3 ovarian
HS 578T breast = tested on: HS 578T breast
NCI/ADR-RES ovarian = tested on: NCI/ADR-RES ovarian
RPMI-8226 leukemia = tested on: RPMI-8226 leukemia

Measured: growth

Cc1ccc(C(C)C)cc1Oc1cccc(-c2c(-c3ccc(C(F)(F)F)cc3)ncn2C2CCNCC2)n1
active: SR leukemia -75.5% | OVCAR-8 ovarian -66.9% | OVCAR-5 ovarian -69.5% | OVCAR-4 ovarian -89% | SK-OV-3 ovarian -93.7% | IGROV1 ovarian -91.5% | OVCAR-3 ovarian -69.2% | HS 578T breast -63.1% | NCI/ADR-RES ovarian -83%

O=C(N/N=C/c1occc1Br)c1[nH]c2ccc(Br)cc2c1-c1ccccc1
active: SR leukemia -9.6% | RPMI-8226 leukemia -4.48% | OVCAR-8 ovarian -51.7% | OVCAR-5 ovarian -99.8% | OVCAR-4 ovarian -87% | OVCAR-3 ovarian -73.7% | HS 578T breast -28.4% | NCI/ADR-RES ovarian -53.5%

N#CC1=C(c2cccs2)Nc2c(c(-c3ccccc3)nn2-c2ccccc2)C12C(=O)Nc1ccc(Br)cc12 (stereo not drawn)
active: SR leukemia -1.14% | RPMI-8226 leukemia 2.85% | OVCAR-8 ovarian -14.6% | OVCAR-5 ovarian -60.4% | OVCAR-4 ovarian 0.653% | IGROV1 ovarian -7.57% | OVCAR-3 ovarian -25.7% | HS 578T breast -7.18%
inactive: NCI/ADR-RES ovarian 10.5%

COc1cc(CNC(=O)C[C@H](C)CCC=C(C)C)ccc1OCc1cn(-c2ccccc2Cl)nn1
inactive: SR leukemia 48.5% | RPMI-8226 leukemia 47.6% | OVCAR-8 ovarian 49.8% | OVCAR-5 ovarian 93.1% | OVCAR-4 ovarian 33.3% | IGROV1 ovarian 87.1% | OVCAR-3 ovarian 83.6% | HS 578T breast 81% | NCI/ADR-RES ovarian 24%

C=CCn1c(O)c(N=Nc2nc(-c3cc4ccccc4oc3=O)cs2)c2ccccc21
inactive: SR leukemia 16.2% | RPMI-8226 leukemia 106% | OVCAR-8 ovarian 80.9% | OVCAR-5 ovarian 18.6% | OVCAR-4 ovarian 80.9% | IGROV1 ovarian 23.9% | OVCAR-3 ovarian 49.3% | HS 578T breast 27.5% | NCI/ADR-RES ovarian 91.6%

COc1ccc2c(c1)c(-c1cc(N)n3nc(-c4c[nH]c5ccccc45)cc3n1)cn2C
active: SR leukemia 6.54% | RPMI-8226 leukemia -9.07% | OVCAR-8 ovarian -74.7% | OVCAR-5 ovarian -69.7% | OVCAR-4 ovarian -29.8% | IGROV1 ovarian -62.4% | OVCAR-3 ovarian -71.1% | HS 578T breast -17.9% | NCI/ADR-RES ovarian -43.3%

O=[N+]([O-])c1cccc(-c2nnc3c(/C=C/c4ccc(F)cc4)nc4ccccc4n23)c1
inactive: SR leukemia 85.2% | RPMI-8226 leukemia 102% | OVCAR-8 ovarian 85.2% | OVCAR-5 ovarian 108% | OVCAR-4 ovarian 73.7% | IGROV1 ovarian 109% | OVCAR-3 ovarian 116% | HS 578T breast 47.9% | NCI/ADR-RES ovarian 87.4%

COc1cc(CNC(=O)C[C@H](C)CCC=C(C)C)ccc1OCc1cn(-c2ccccc2F)nn1
inactive: SR leukemia 73.4% | OVCAR-8 ovarian 66.5% | OVCAR-5 ovarian 94.9% | OVCAR-4 ovarian 71.4% | SK-OV-3 ovarian 43.6% | IGROV1 ovarian 81.9% | OVCAR-3 ovarian 105% | HS 578T breast 39.5% | NCI/ADR-RES ovarian 54.8%

O=C(Nc1ccc(-c2ccc3c(c2)NC(=O)/C3=C\c2ccc[nH]2)cc1)Nc1ccc(Cl)c(C(F)(F)F)c1
active: SR leukemia 6.31%
inactive: RPMI-8226 leukemia 30.3% | OVCAR-8 ovarian 50.5% | OVCAR-5 ovarian 51.2% | OVCAR-4 ovarian 28.9% | IGROV1 ovarian 61.7% | OVCAR-3 ovarian 29.1% | HS 578T breast 39% | NCI/ADR-RES ovarian 51.7%

CC1CCc2c(sc3nc(SCC(=O)c4cccc(Br)c4)n(-c4ccccc4)c(=O)c23)C1 (stereo not drawn)
inactive: SR leukemia 22.3% | RPMI-8226 leukemia 58.8% | OVCAR-8 ovarian 19.2% | OVCAR-5 ovarian 47.8% | OVCAR-4 ovarian 30.6% | IGROV1 ovarian 33.7% | OVCAR-3 ovarian 55.7% | HS 578T breast 57.7% | NCI/ADR-RES ovarian 35.2%

Cc1oc(-c2ccccc2)nc1CN[C@@H]1C[C@@H]2C[C@H]([C@H]1C)C2(C)C
inactive: OVCAR-8 ovarian 82.6% | OVCAR-5 ovarian 30.7% | OVCAR-4 ovarian 74.5% | SK-OV-3 ovarian 73.5% | IGROV1 ovarian 37.6% | OVCAR-3 ovarian 84.4% | HS 578T breast 69.2%
active: SR leukemia -6.32% | NCI/ADR-RES ovarian -38.1%

CN(C)c1nc(NCCNS(=O)(=O)c2ccc(C3=Nc4c(N)nc(N)nc4NC(c4ccc(C(F)(F)F)cc4)C3)cc2)nc(N2CCOCC2)n1 (stereo not drawn)
active: SR leukemia 3.12%
inactive: RPMI-8226 leukemia 34.8% | OVCAR-8 ovarian 43.2% | OVCAR-5 ovarian 78% | OVCAR-4 ovarian 58% | IGROV1 ovarian 45.7% | OVCAR-3 ovarian 58.2% | HS 578T breast 40.7% | NCI/ADR-RES ovarian 91.8%

COc1cc(C2CC(c3ccc(C(F)(F)F)cc3)=Nc3c(N)nc(N)nc3N2)ccc1Oc1nc(Nc2ccc(F)cc2)nc(N(C)C)n1 (stereo not drawn)
active: SR leukemia -25.2%
inactive: RPMI-8226 leukemia 24.3% | OVCAR-8 ovarian 46.9% | OVCAR-5 ovarian 89.1% | OVCAR-4 ovarian 37.1% | IGROV1 ovarian 39.8% | OVCAR-3 ovarian 76.1% | HS 578T breast 48.9% | NCI/ADR-RES ovarian 37%

NC(=Nc1ccc(OCCCCCCCCn2cnnn2)cc1)c1ccccc1
inactive: SR leukemia 14.6% | RPMI-8226 leukemia 29.5% | OVCAR-5 ovarian 23.1% | OVCAR-4 ovarian 56% | SK-OV-3 ovarian 35.3% | IGROV1 ovarian 24.4% | HS 578T breast 22%

N#CC1=C(c2cccs2)Nc2c(c(-c3ccccc3)nn2-c2ccccc2)C12C(=O)Nc1ccc(Cl)cc12 (stereo not drawn)
active: OVCAR-5 ovarian 5.03% | HS 578T breast 8.15%
inactive: SR leukemia 12.6% | RPMI-8226 leukemia 13.3% | OVCAR-8 ovarian 28% | OVCAR-4 ovarian 27.2% | IGROV1 ovarian 24% | OVCAR-3 ovarian 23.1% | NCI/ADR-RES ovarian 33%

O=C(Cn1c(-c2ccccc2)nc2ccccc21)N=Nc1c(O)[nH]c2ccc(Br)cc12
inactive: RPMI-8226 leukemia 21.9%
active: SR leukemia -25.7% | OVCAR-8 ovarian -39.2% | OVCAR-5 ovarian 0.0575% | OVCAR-4 ovarian -62.1% | IGROV1 ovarian -41.8% | OVCAR-3 ovarian -22.5% | HS 578T breast -28.8% | NCI/ADR-RES ovarian -55.7%

O=C(N/N=C/c1ccsc1)c1[nH]c2ccc(Br)cc2c1-c1ccccc1
active: SR leukemia 2.42% | RPMI-8226 leukemia 1.5% | OVCAR-8 ovarian -49.4% | OVCAR-5 ovarian -57.4% | OVCAR-4 ovarian -30.8% | IGROV1 ovarian -57% | OVCAR-3 ovarian -72.9% | HS 578T breast -13.3% | NCI/ADR-RES ovarian -42%

O=C(NNC(=S)NCCc1ccccc1)c1ccc(OCc2nc3ccc(Cl)cc3[nH]2)cc1
inactive: SR leukemia 54.2% | RPMI-8226 leukemia 49.1% | OVCAR-8 ovarian 86.2% | OVCAR-5 ovarian 113% | OVCAR-4 ovarian 49.7% | IGROV1 ovarian 80.3% | OVCAR-3 ovarian 68.2% | HS 578T breast 81.2% | NCI/ADR-RES ovarian 93.9%

Nc1cc(-c2c[nH]c3ccc(Br)cc23)nc2cc(-c3c[nH]c4ccccc34)nn12
active: SR leukemia 7.93% | RPMI-8226 leukemia 0.137% | OVCAR-8 ovarian -54.1% | OVCAR-5 ovarian -72.7% | OVCAR-4 ovarian -5.21% | IGROV1 ovarian -77.1% | OVCAR-3 ovarian -34% | HS 578T breast -12.4% | NCI/ADR-RES ovarian -17.9%

Cc1nc(Nc2ccccn2)sc1C1=NNC(c2ccccc2F)C1 (stereo not drawn)
inactive: SR leukemia 12.4% | OVCAR-8 ovarian 68% | OVCAR-5 ovarian 82.8% | OVCAR-4 ovarian 74.8% | SK-OV-3 ovarian 98.3% | IGROV1 ovarian 64.2% | OVCAR-3 ovarian 24.8% | HS 578T breast 87.6% | NCI/ADR-RES ovarian 20.9%

N/C(=N\c1nc2ccc([N+](=O)[O-])cc2s1)NC(=O)Nc1ccccc1Cl
inactive: SR leukemia 23.6% | RPMI-8226 leukemia 60.7% | OVCAR-5 ovarian 38.2% | IGROV1 ovarian 55.8% | HS 578T breast 59.7% | NCI/ADR-RES ovarian 37.6%
active: OVCAR-8 ovarian 6.87% | OVCAR-4 ovarian -26.5% | OVCAR-3 ovarian -52.8%

O=C(N/N=C/c1ccc(Cl)o1)c1[nH]c2ccc(Br)cc2c1-c1ccccc1
active: SR leukemia 7.2% | RPMI-8226 leukemia 1.15% | OVCAR-8 ovarian -56.7% | OVCAR-5 ovarian -24.9% | OVCAR-4 ovarian -22.3% | IGROV1 ovarian 5.37% | OVCAR-3 ovarian -11.3% | HS 578T breast 3.22% | NCI/ADR-RES ovarian -79%

O=C(N/N=C/c1c[nH]c2ccccc12)Nc1ccccc1Cl
inactive: OVCAR-5 ovarian 23.1% | OVCAR-4 ovarian 53.9% | SK-OV-3 ovarian 15.4% | IGROV1 ovarian 19.9%
active: SR leukemia 5.61% | OVCAR-8 ovarian -7.94% | OVCAR-3 ovarian -28.4% | HS 578T breast 8.49% | NCI/ADR-RES ovarian -9.92%

O=c1ccc(Cn2c(C(F)(F)F)cc3c(Cl)ncnc32)c[nH]1
active: SR leukemia -53.9% | OVCAR-8 ovarian 0.681% | OVCAR-4 ovarian -2.63% | IGROV1 ovarian -67.4% | OVCAR-3 ovarian -20% | HS 578T breast -14.4%
inactive: RPMI-8226 leukemia 81.1% | OVCAR-5 ovarian 126% | NCI/ADR-RES ovarian 61.3%

C=CCSc1nnc(-c2ccc(-c3nc4ccccc4[nH]3)cc2)o1
inactive: SR leukemia 81% | RPMI-8226 leukemia 34.9% | OVCAR-8 ovarian 55.9% | OVCAR-5 ovarian 105% | OVCAR-4 ovarian 46.1% | IGROV1 ovarian 101% | OVCAR-3 ovarian 91.5% | HS 578T breast 79% | NCI/ADR-RES ovarian 61.1%

O=C(CSc1nc2sc3c(c2c(=O)n1-c1ccc(Cl)cc1)CCCC3)NNC(=O)c1ccc(Br)cc1
inactive: SR leukemia 34.4% | RPMI-8226 leukemia 81.3% | OVCAR-8 ovarian 34.3% | OVCAR-5 ovarian 58.8% | OVCAR-4 ovarian 64% | IGROV1 ovarian 60.3% | OVCAR-3 ovarian 112% | HS 578T breast 56.7% | NCI/ADR-RES ovarian 66%

Cc1nc(N)ncc1-c1ccc2ncnc(N3CCc4cc(F)c(Cl)cc43)c2c1
active: IGROV1 ovarian -10.1%
inactive: SR leukemia 45.1% | RPMI-8226 leukemia 59.5% | OVCAR-8 ovarian 65.4% | OVCAR-5 ovarian 49.7% | OVCAR-4 ovarian 59.6% | OVCAR-3 ovarian 52% | HS 578T breast 20.1% | NCI/ADR-RES ovarian 62.7%

O=C(CSc1nc2ccccc2c(=O)[nH]1)Nc1ccccc1C(=O)O
inactive: SR leukemia 95.2% | OVCAR-8 ovarian 109% | OVCAR-5 ovarian 105% | OVCAR-4 ovarian 109% | SK-OV-3 ovarian 90.7% | IGROV1 ovarian 109% | OVCAR-3 ovarian 106% | HS 578T breast 79.3% | NCI/ADR-RES ovarian 103%

Fc1ccccc1CNc1nc(SCCN2CCOCC2)nc2c1cnn2CC(Cl)c1ccc(Br)cc1 (stereo not drawn)
inactive: OVCAR-8 ovarian 43.8% | OVCAR-5 ovarian 71.3% | OVCAR-4 ovarian 45% | SK-OV-3 ovarian 58.3% | IGROV1 ovarian 73.7% | OVCAR-3 ovarian 66.7% | HS 578T breast 17% | NCI/ADR-RES ovarian 33.5%
active: SR leukemia -3.85%
